# Measured values from PubChem BioAssay (Tox21).
# Several values for one entry are separate records, joined by “and”; a condition that tells them apart may be missing. Equal values may be shown once. Values without a mark were called inactive. Where a call stands in place of a potency, no number is given. Activity calls are given as the source filed them. Unless noted, calls follow the shape of the dose curve; as a rule, active = well fitted curve in the direction sought with a large enough effect in the repeat runs; inconclusive = weak or mixed curves; inactive = flat fitted curve, though single readings scatter.
# How the values were obtained:
# [1] = qHTS assay to test for compound auto fluorescence at 535 nm (green) in HEK293 cells (AID 720680)
# [2] = qHTS assay to test for compound auto fluorescence at 460 nm (blue) in HEK293 cell free culture (AID 720681)
# In short: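 Compounds were added to cell-free DMEM with 10% FBS and fluorescence read directly. The blue channel used 405 nm excitation and 460 nm emission, with triamterene as the reference fluorophore.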
# [3] = qHTS assay to test for compound auto fluorescence at 535 nm (green) in HEK293 cell free culture (AID 720682)
# In short: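 Fluorescein serves as the green reference fluorophore; each compound's intrinsic emission at 535 nm (excitation 485 nm) is reported as an equivalent amount of that dye, measured in serum-containing DMEM without cells.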
# [4] = qHTS assay to test for compound auto fluorescence at 590 nm (red) in HEK293 cell free culture (AID 720683)
# In short: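 Cell-free wells of DMEM with 10% FBS received compound, and intrinsic fluorescence was read at excitation/emission 540/590 nm. Values expressed as equivalence to Rose Bengal sodium.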
# [5] = qHTS assay to test for compound auto fluorescence at 590 nm (red) in HepG2 cell free culture (AID 720684)
# In short: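 Auto fluorescence equivalency versus Rose Bengal sodium, red channel Ex/Em 540/590 nm; compounds in cell-free MEM/10% FBS; DMSO vehicle control.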
# [6] = qHTS assay to test for compound auto fluorescence at 460 nm (blue) in HepG2 cell free culture (AID 720685)
# In short: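 Cell-free plates of MEM plus 10% FBS received 23 nL compound or DMSO vehicle; blue-channel (405/460 nm) intensity scored against triamterene as reference fluorophore.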
# [7] = qHTS assay to test for compound auto fluorescence at 460 nm (blue) in HepG2 cells (AID 720687)
# In short: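 HepG2 cells in MEM with 10% FBS, attached overnight at 37 C, were exposed to compound or DMSO for 1 hr at 37 C, 5% CO2. Blue fluorescence was read at 405/460 nm, with triamterene as reference fluorophore.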
# [8] = molecular target: Glucocorticoid receptor (Homo sapiens) (UniProt P04150); assay: qHTS assay to identify small molecule agonists of the glucocorticoid receptor (GR) signaling pathway (AID 720691; active = well fitted activation curve with a large enough effect in the signal ratio in the repeat runs, not every such curve was filed as active; inconclusive = weak or mixed curves, or effect the other way; inactive = no such curve, though single readings can be large or run the other way; the % refers to the signal ratio); settings: GR-bla HeLa, beta-lactamase reporter ratio, 18 h; activation: at 62.4 µM (top of the series)
# Chain of Glucocorticoid receptor (Homo sapiens) (P04150 whole entry, looked up): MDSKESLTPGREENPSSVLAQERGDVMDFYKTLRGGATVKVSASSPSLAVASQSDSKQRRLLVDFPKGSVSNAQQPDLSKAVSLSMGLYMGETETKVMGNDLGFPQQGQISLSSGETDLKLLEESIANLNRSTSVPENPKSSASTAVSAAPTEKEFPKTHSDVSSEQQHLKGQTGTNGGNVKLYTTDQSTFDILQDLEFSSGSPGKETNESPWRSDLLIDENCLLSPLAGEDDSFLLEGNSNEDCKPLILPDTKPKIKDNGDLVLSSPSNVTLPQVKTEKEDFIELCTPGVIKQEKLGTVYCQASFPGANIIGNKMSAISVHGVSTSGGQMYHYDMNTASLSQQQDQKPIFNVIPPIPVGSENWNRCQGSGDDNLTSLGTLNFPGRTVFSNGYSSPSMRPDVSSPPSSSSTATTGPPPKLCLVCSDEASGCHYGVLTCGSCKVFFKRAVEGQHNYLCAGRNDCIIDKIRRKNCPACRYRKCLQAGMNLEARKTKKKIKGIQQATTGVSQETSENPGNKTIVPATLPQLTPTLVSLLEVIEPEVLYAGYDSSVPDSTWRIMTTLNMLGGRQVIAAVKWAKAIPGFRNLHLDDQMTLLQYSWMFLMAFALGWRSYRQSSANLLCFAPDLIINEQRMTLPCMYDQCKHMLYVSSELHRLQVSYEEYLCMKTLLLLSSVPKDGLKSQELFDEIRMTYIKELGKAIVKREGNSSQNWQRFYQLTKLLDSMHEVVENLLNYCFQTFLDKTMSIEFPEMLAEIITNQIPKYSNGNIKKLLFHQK
# In short: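 Measures GR pathway activation through a GRE-beta-lactamase reporter stably integrated in HeLa cells, with 18 h compound treatment at 37 C and fluorescence detection using a FRET substrate.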
# [9] = qHTS assay to test for compound auto fluorescence at 535 nm (green) in HepG2 cell free culture (AID 720686)
# [10] = molecular target: Glucocorticoid receptor (Homo sapiens) (UniProt P04150); assay: qHTS assay to identify small molecule antagonists of the glucocorticoid receptor (GR) signaling pathway (AID 720692; active = well fitted inhibition curve with a large enough effect in the signal ratio in the repeat runs, not every such curve was filed as active; inconclusive = weak or mixed curves, or effect the other way; inactive = no such curve, though single readings can be large or run the other way; the % refers to the signal ratio; also: potency is read from the fitted curve at half-maximal effect)
# In short: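 Tox21 10K library screened in concentration-response for blockade of dexamethasone (5 nM final)-induced GRE-bla reporter activity in HeLa cells; 18 h treatment, fluorescence read.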
smiles,measurement,setting,value
C=C(C)C(=O)OCCC[Si](Cl)(Cl)Cl,Potency,[1],inactive
same,Potency,[2],inactive
same,Potency,[3],inactive
same,Potency,[4],inactive
same,Potency,[5],inactive
same,Potency,[6],inactive
same,Potency,[7],inactive
same,Potency,[8],inactive
CCCCCCCCCC(=O)N(C)C,Potency,[1],inactive
same,Potency,[2],inactive
same,Potency,[3],inactive
same,Potency,[4],inactive
same,Potency,[5],inactive
same,Potency,[6],inactive
same,Potency,[9],inactive
same,Potency,[8],inactive
same,Potency,[10],inactive
O=C(Nc1ccc(Cl)c(Cl)c1)c1cc(Cl)cc(Cl)c1O,Potency,[1],inactive
same,Potency,[2],inactive
same,Potency,[3],inactive
same,Potency,[4],inactive
same,Potency,[5],inactive
same,Potency,[7],inactive
same,activation,[8],11.6% [inconclusive] (active)
C1CC(COCC2CO2)CCC1COCC1CO1 (configuration not stated),Potency,[1],inactive
same,Potency,[2],inactive
same,Potency,[3],inactive
same,Potency,[4],inactive
same,Potency,[5],inactive
same,Potency,[6],inactive
same,Potency,[9],inactive
same,Potency,[8],inactive
COC(=O)CC(C)CCC=C(C)C (configuration not stated),Potency,[1],inactive
same,Potency,[2],inactive
same,Potency,[3],inactive
same,Potency,[4],inactive
same,Potency,[5],inactive
same,Potency,[6],inactive
same,Potency,[7],inactive
same,Potency,[8],inactive
same,Potency,[10],inactive
C[Si](C)(C)Cl,Potency,[1],inactive
same,Potency,[2],inactive
same,Potency,[3],inactive
same,Potency,[4],inactive
same,Potency,[6],inactive
same,Potency,[9],inactive
same,Potency,[7],inactive
same,Potency,[8],inactive
same,Potency,[10],inactive
CCCCN(CCCC)CCC(O)c1cc2c(Cl)cc(Cl)cc2c2cc(C(F)(F)F)ccc12 (configuration not stated),"fluorescence, % of fluorescein",[1],-0.0754% [at 18.6 µM]
same,"fluorescence, % of fluorescent control",[2],-0.0401% [at 18.6 µM]
same,activity change,[3],"-0.0209% [at 18.6 µM, hits give high values]"
same,"fluorescence, % of fluorescent control",[4],0.212% [at 18.6 µM]
same,"fluorescence, % of fluorescent control",[6],-0.0142% [at 18.6 µM]
same,"fluorescence, % of fluorescein control",[9],-0.0465% [at 18.6 µM]
same,"fluorescence, % of fluorescent control",[7],0.0481% [at 18.6 µM]
same,Potency,[8],inactive
Clc1ccc(C(Cn2ccnc2)OCc2ccsc2Cl)c(Cl)c1 (configuration not stated),Potency,[1],inactive
same,Potency,[2],inactive
same,Potency,[3],inactive
same,Potency,[4],inactive
same,Potency,[6],inactive
same,Potency,[7],inactive
Clc1ccc(C(Cn2ccnc2)OCc2c(Cl)cccc2Cl)c(Cl)c1 (configuration not stated),"fluorescence, % of fluorescein",[1],0.16% [at 18.6 µM]
same,"fluorescence, % of fluorescent control",[2],-0.0423% [at 18.6 µM]
same,activity change,[3],"-0.0265% [at 18.6 µM, hits give high values]"
same,"fluorescence, % of fluorescent control",[4],-0.276% [at 18.6 µM]
same,"fluorescence, % of fluorescent control",[6],0% [at 18.6 µM]
same,"fluorescence, % of fluorescent control",[7],0.116% [at 18.6 µM]
O=C1C=CC(=O)N1c1ccccc1,Potency,[1],inactive
same,Potency,[2],inactive
same,Potency,[3],inactive
same,Potency,[4],inactive
same,Potency,[6],inactive
same,Potency,[7],inactive
CNC(=S)NN,Potency,[1],inactive
same,Potency,[2],inactive
same,Potency,[3],inactive
same,Potency,[4],inactive
same,Potency,[6],inactive
same,Potency,[9],inactive
same,Potency,[7],inactive
same,Potency,[8],inactive
same,Potency,[10],inactive
CC(=O)Oc1ccc(C2(c3ccc(OC(C)=O)cc3)C(=O)Nc3ccccc32)cc1,Potency,[1],inactive
same,Potency,[2],inactive
same,Potency,[3],inactive
same,Potency,[4],inactive
same,Potency,[6],inactive
same,Potency,[7],inactive
same,Potency,[8],inactive
same,Potency,[10],16.9 µM (active) and 26.8 µM (active)
CC(C)(c1cc(Br)c(OCCO)c(Br)c1)c1cc(Br)c(OCCO)c(Br)c1,Potency,[1],inactive
same,Potency,[2],inactive
same,Potency,[3],inactive
same,Potency,[4],inactive
same,Potency,[6],inactive
same,Potency,[9],inactive
same,Potency,[7],inactive
CN(C)CCCN1c2ccccc2Sc2ccc(C(F)(F)F)cc21,Potency,[1],inactive
same,Potency,[2],inactive
same,Potency,[3],inactive
same,Potency,[4],inactive
same,Potency,[6],inactive
same,Potency,[9],inactive
same,Potency,[8],inactive
COC(=O)[C@]1(C)CCC[C@@]2(C)[C@H]1CC=C1C=C(C(C)C)CC[C@@H]12,Potency,[1],inactive
same,Potency,[2],inactive
same,Potency,[3],inactive
same,Potency,[4],inactive
same,Potency,[6],inactive
same,Potency,[7],inactive
same,Potency,[8],inactive
same,Potency,[10],inactive
CN(C)c1ccc(N=Nc2ccccc2C(=O)O)cc1,Potency,[1],inactive
same,Potency,[2],inactive
same,Potency,[3],inactive
same,Potency,[4],inactive
same,Potency,[6],inactive
same,Potency,[9],inactive
same,Potency,[7],inactive
same,Potency,[8],inactive
CC(=O)OC(OC(C)=O)c1ccc([N+](=O)[O-])o1,Potency,[1],inactive
same,Potency,[2],inactive
same,Potency,[3],inactive
same,Potency,[4],inactive
same,Potency,[6],inactive
same,Potency,[9],inactive
same,Potency,[7],inactive
same,Potency,[10],55.9 µM (active)
O=C(Nc1ccc(Cl)cc1)Nc1ccc(Cl)c(C(F)(F)F)c1,Potency,[1],inactive
same,Potency,[2],inactive
same,Potency,[3],inactive
same,Potency,[4],inactive
same,Potency,[6],inactive
same,Potency,[9],inactive
same,Potency,[7],inactive
Cc1cc2c(C(C)C)c(O)c(O)c(C=O)c2c(O)c1-c1c(C)cc2c(C(C)C)c(O)c(O)c(C=O)c2c1O,Potency,[1],inactive
same,Potency,[2],inactive
same,Potency,[3],inactive
same,Potency,[4],inactive
same,Potency,[6],inactive
same,Potency,[9],inactive
same,Potency,[7],inactive
CCOC(=O)COc1ccc(C)cc1,Potency,[1],inactive
same,Potency,[2],inactive
same,Potency,[3],inactive
same,Potency,[4],inactive
same,Potency,[6],inactive
same,Potency,[9],inactive
same,Potency,[7],inactive
CNC(=O)c1cc(Oc2ccc(NC(=O)Nc3ccc(Cl)c(C(F)(F)F)c3)cc2)ccn1,Potency,[1],inactive
same,Potency,[2],inactive
same,Potency,[3],inactive
same,Potency,[4],inactive
same,Potency,[6],inactive
same,Potency,[9],inactive
same,Potency,[7],inactive
CC(C(O)c1ccccc1)N(C)CCOC(c1ccccc1)c1ccccc1 (configuration not stated),Potency,[1],inactive
same,Potency,[2],inactive
same,Potency,[3],inactive
same,Potency,[4],inactive
same,Potency,[6],inactive
same,Potency,[9],inactive
same,Potency,[7],inactive
same,Potency,[8],inactive
